Key:
Experiment in all cases: PBM binding z-score (relative to random genomic background probes); higher = stronger binding; sequences stand for … in GC…GCGATTGACAGCGTAGAATGAAGG
[1] = system: FXR:RXRa (NR concentration 270 nM, RXRa partner concentration 90 nM)
Method in brief: (§1)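 Each nuclear receptor dimer, without ligand, was incubated for 1 h on custom Agilent 4×180K protein-binding microarrays. Binding was detected with antibodies against each partner (one per run), and scanned fluorescence was regression-normalized. The binding z-scores are referenced to random human genomic background probes.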

[2] = system: LXRa:RXRa (NR concentration 270 nM, RXRa partner concentration 90 nM)
Method in brief: as §1

[3] = system: LXRa homodimer (NR concentration 270 nM)
Method in brief: as §1

[4] = system: LXRb:RXRa (NR concentration 270 nM, RXRa partner concentration 90 nM)
Method in brief: as §1

[5] = system: LXRb homodimer (NR concentration 270 nM)
Method in brief: as §1

[6] = system: PPARa:RXRa (NR concentration 270 nM, RXRa partner concentration 90 nM)
Method in brief: as §1

[7] = system: PPARg:RXRa (NR concentration 180 nM, RXRa partner concentration 90 nM)
Method in brief: as §1

[8] = system: PPARg:RXRa 270nM:90nM, anti-RXR (NR concentration 270 nM, RXRa partner concentration 90 nM)
Method in brief: as §1

[9] = system: PPARg:RXRa 30nM:10nM, anti-RXR (NR concentration 30 nM, RXRa partner concentration 10 nM)
Method in brief: as §1

[10] = system: PPARg:RXRa 90nM:30nM, anti-RXR (NR concentration 90 nM, RXRa partner concentration 30 nM)
Method in brief: as §1

Sequence: GCGACTGGGGCAGAGCAGGTTACCATAAGGTTGG
- PBM binding z-score [1]: 0.158
- PBM binding z-score [2]: -0.389
- PBM binding z-score [3]: -0.79
- PBM binding z-score [4]: -0.197
- PBM binding z-score [5]: -1.19
- PBM binding z-score [6]: 0.462
- PBM binding z-score [7]: 0.564
- PBM binding z-score [8]: 0.0587
- PBM binding z-score [9]: -1.01
- PBM binding z-score [10]: -0.178

Sequence: ATATTTAGGTTAAGGGTCATTCAGGTTGGTTCGC
- PBM binding z-score [1]: 5.26
- PBM binding z-score [2]: 4.78
- PBM binding z-score [3]: 3.91
- PBM binding z-score [4]: 4.61
- PBM binding z-score [5]: 3.14
- PBM binding z-score [6]: 6.38
- PBM binding z-score [7]: 11
- PBM binding z-score [8]: 9.52
- PBM binding z-score [9]: 9.42
- PBM binding z-score [10]: 10.5

Sequence: AGAACGAGGGCACGCCGAGTTGATAGCAGAGTAG
- PBM binding z-score [1]: 0.906
- PBM binding z-score [2]: 0.551
- PBM binding z-score [3]: -0.503
- PBM binding z-score [4]: 0.0965
- PBM binding z-score [5]: -0.66
- PBM binding z-score [6]: 2.36
- PBM binding z-score [7]: 2.1
- PBM binding z-score [8]: 1.92
- PBM binding z-score [9]: 0.0797
- PBM binding z-score [10]: 0.871

Sequence: CCTAGTTTGTCAGGAGGTCACACACCGGATATGA
- PBM binding z-score [1]: 3.37
- PBM binding z-score [2]: 3.76
- PBM binding z-score [3]: 3
- PBM binding z-score [4]: 3.64
- PBM binding z-score [5]: 1.48
- PBM binding z-score [6]: 4.17
- PBM binding z-score [7]: 2.45
- PBM binding z-score [8]: 3.15
- PBM binding z-score [9]: 1.26
- PBM binding z-score [10]: 2.39

Sequence: AGAATGAGATTATTAAGATCAGGGAATTGCGGTC
- PBM binding z-score [1]: -1.55
- PBM binding z-score [2]: -0.864
- PBM binding z-score [3]: -0.323
- PBM binding z-score [4]: -0.702
- PBM binding z-score [5]: -0.452
- PBM binding z-score [6]: -0.715
- PBM binding z-score [7]: 0.449
- PBM binding z-score [8]: -0.292
- PBM binding z-score [9]: -0.0999
- PBM binding z-score [10]: -0.261

Sequence: TCTAGTTGGTAAAAGGTCACACACTCGAAATGCG
- PBM binding z-score [1]: 5.62
- PBM binding z-score [2]: 5.67
- PBM binding z-score [3]: 4.26
- PBM binding z-score [4]: 5.25
- PBM binding z-score [5]: 1.91
- PBM binding z-score [6]: 5.95
- PBM binding z-score [7]: 8.69
- PBM binding z-score [8]: 8.46
- PBM binding z-score [9]: 8.09
- PBM binding z-score [10]: 9.72

Sequence: CCTCGGAGGACAACGGGAGGTCAGAGCTGCCAGA
- PBM binding z-score [1]: 1.17
- PBM binding z-score [2]: 2.32
- PBM binding z-score [3]: 1.9
- PBM binding z-score [4]: 1.52
- PBM binding z-score [5]: -0.594
- PBM binding z-score [6]: 2.1
- PBM binding z-score [7]: 0.336
- PBM binding z-score [8]: 0.563
- PBM binding z-score [9]: -0.741
- PBM binding z-score [10]: -0.147

Sequence: CGTCCAAGGTCAGCAGGTCAGTGAGAGCGACGTG
- PBM binding z-score [1]: 5.85
- PBM binding z-score [2]: 4.1
- PBM binding z-score [3]: 0.541
- PBM binding z-score [4]: 2.94
- PBM binding z-score [5]: -0.239
- PBM binding z-score [6]: 4.74
- PBM binding z-score [7]: 4.1
- PBM binding z-score [8]: 4.36
- PBM binding z-score [9]: 1.29
- PBM binding z-score [10]: 2.94

Sequence: TCGAGTAGGTTAGTCGGGGTATTCAGCCAACATA
- PBM binding z-score [1]: 0.000404
- PBM binding z-score [2]: -0.0351
- PBM binding z-score [3]: -0.315
- PBM binding z-score [4]: 0.411
- PBM binding z-score [5]: -0.451
- PBM binding z-score [6]: 0.421
- PBM binding z-score [7]: -0.245
- PBM binding z-score [8]: 0.44
- PBM binding z-score [9]: 1.24
- PBM binding z-score [10]: 0.688

Sequence: CAAACTAGGTCACCGGAAGGTCACAGTCCGCATG
- PBM binding z-score [1]: 6.17
- PBM binding z-score [2]: 5.52
- PBM binding z-score [3]: 4.03
- PBM binding z-score [4]: 4.77
- PBM binding z-score [5]: 1.26
- PBM binding z-score [6]: 5.9
- PBM binding z-score [7]: 9.97
- PBM binding z-score [8]: 7.71
- PBM binding z-score [9]: 6.06
- PBM binding z-score [10]: 7.55

Sequence: GGAACGAGGGCATTCGAGTTGATAGGATGGCGAT
- PBM binding z-score [1]: 1.38
- PBM binding z-score [2]: 1.66
- PBM binding z-score [3]: -0.255
- PBM binding z-score [4]: -0.172
- PBM binding z-score [5]: -0.504
- PBM binding z-score [6]: 1.12
- PBM binding z-score [7]: 1.01
- PBM binding z-score [8]: 0.531
- PBM binding z-score [9]: -0.182
- PBM binding z-score [10]: -0.00549

Sequence: GCTTACGGTTCAAAGGTTATAGCATGAATAGAAT
- PBM binding z-score [1]: 4.43
- PBM binding z-score [2]: 4.34
- PBM binding z-score [3]: 0.505
- PBM binding z-score [4]: 4.04
- PBM binding z-score [5]: -0.0859
- PBM binding z-score [6]: 5.44
- PBM binding z-score [7]: 4.71
- PBM binding z-score [8]: 5.6
- PBM binding z-score [9]: 2.92
- PBM binding z-score [10]: 5.08

Sequence: CGTCCAAGGTCAATGCTTGGTCAGTGAAAGCATT
- PBM binding z-score [1]: 6.4
- PBM binding z-score [2]: 4.57
- PBM binding z-score [3]: 0.472
- PBM binding z-score [4]: 3.42
- PBM binding z-score [5]: 0.327
- PBM binding z-score [6]: 4.9
- PBM binding z-score [7]: 3.44
- PBM binding z-score [8]: 4
- PBM binding z-score [9]: 0.746
- PBM binding z-score [10]: 2.46

Sequence: ATCGTAAGGTCGAAGGTGAGTATACCCACCCGAA
- PBM binding z-score [1]: 2.6
- PBM binding z-score [2]: 1.9
- PBM binding z-score [3]: -0.314
- PBM binding z-score [4]: 1.71
- PBM binding z-score [5]: 0.36
- PBM binding z-score [6]: 3.41
- PBM binding z-score [7]: 3.62
- PBM binding z-score [8]: 3.7
- PBM binding z-score [9]: 1.42
- PBM binding z-score [10]: 3.36

Sequence: ACTATTAGTTCACTTAGGGCAACCGATACGACGC
- PBM binding z-score [1]: 1.66
- PBM binding z-score [2]: 0.968
- PBM binding z-score [3]: 0.685
- PBM binding z-score [4]: 0.657
- PBM binding z-score [5]: 0.81
- PBM binding z-score [6]: 0.893
- PBM binding z-score [7]: 1.04
- PBM binding z-score [8]: 0.566
- PBM binding z-score [9]: 0.591
- PBM binding z-score [10]: 0.169

Sequence: GCTGCAAGGTCAGGTTGGTCAGCTAACGGGTACG
- PBM binding z-score [1]: 4.43
- PBM binding z-score [2]: 2.88
- PBM binding z-score [3]: 0.0795
- PBM binding z-score [4]: 2.36
- PBM binding z-score [5]: 0.0855
- PBM binding z-score [6]: 3.65
- PBM binding z-score [7]: 1.36
- PBM binding z-score [8]: 2.37
- PBM binding z-score [9]: 0.236
- PBM binding z-score [10]: 1.42

Sequence: TCTTGTAGATCACCAGGAGGTTAAGAAAGATCGA
- PBM binding z-score [1]: 0.307
- PBM binding z-score [2]: 1.28
- PBM binding z-score [3]: -0.0899
- PBM binding z-score [4]: 0.866
- PBM binding z-score [5]: -0.174
- PBM binding z-score [6]: 1.39
- PBM binding z-score [7]: -0.000569
- PBM binding z-score [8]: 1.19
- PBM binding z-score [9]: 2.45
- PBM binding z-score [10]: 1.52

Sequence: TCTAGTTGGTGAAAGGTCACACACTCGAAATGCG
- PBM binding z-score [1]: 5.7
- PBM binding z-score [2]: 5.73
- PBM binding z-score [3]: 3.63
- PBM binding z-score [4]: 5.31
- PBM binding z-score [5]: 1.6
- PBM binding z-score [6]: 6.32
- PBM binding z-score [7]: 10.8
- PBM binding z-score [8]: 9.75
- PBM binding z-score [9]: 9.91
- PBM binding z-score [10]: 11.4

Sequence: GCTATTAGTTGCAAGGGCAACCGAATGATTCTCG
- PBM binding z-score [1]: 0.225
- PBM binding z-score [2]: 0.26
- PBM binding z-score [3]: -0.0244
- PBM binding z-score [4]: 0.193
- PBM binding z-score [5]: 0.0622
- PBM binding z-score [6]: 0.193
- PBM binding z-score [7]: 0.483
- PBM binding z-score [8]: 0.912
- PBM binding z-score [9]: 0.0952
- PBM binding z-score [10]: 0.546

Sequence: ACTTACGTGTCAACGAGGTTATAGCACGCGTATA
- PBM binding z-score [1]: 0.812
- PBM binding z-score [2]: 1.03
- PBM binding z-score [3]: 0.113
- PBM binding z-score [4]: 1.02
- PBM binding z-score [5]: 0.0422
- PBM binding z-score [6]: 1.84
- PBM binding z-score [7]: 0.927
- PBM binding z-score [8]: 0.653
- PBM binding z-score [9]: 0.374
- PBM binding z-score [10]: 0.627

Sequence: CTCGAAAGGTCGTGCTCAGGGGAGTATACCAAAC
- PBM binding z-score [1]: 4.81
- PBM binding z-score [2]: 3.33
- PBM binding z-score [3]: 0.243
- PBM binding z-score [4]: 3.32
- PBM binding z-score [5]: 0.229
- PBM binding z-score [6]: 4.69
- PBM binding z-score [7]: 2.3
- PBM binding z-score [8]: 3.33
- PBM binding z-score [9]: 0.905
- PBM binding z-score [10]: 2.16

Sequence: TTACCAAGGTGACAGGTCGTTGATGCACGCCTTG
- PBM binding z-score [1]: 0.924
- PBM binding z-score [2]: 1.02
- PBM binding z-score [3]: 0.111
- PBM binding z-score [4]: 0.582
- PBM binding z-score [5]: -0.664
- PBM binding z-score [6]: 2.56
- PBM binding z-score [7]: 3.23
- PBM binding z-score [8]: 4.37
- PBM binding z-score [9]: 1.99
- PBM binding z-score [10]: 3.62

Sequence: ACAGACAGGTGTTGAAGGTAACTCAGGCTATCAT
- PBM binding z-score [1]: -0.0696
- PBM binding z-score [2]: -0.375
- PBM binding z-score [3]: -0.136
- PBM binding z-score [4]: -0.298
- PBM binding z-score [5]: -0.389
- PBM binding z-score [6]: -0.0786
- PBM binding z-score [7]: 0.432
- PBM binding z-score [8]: -0.232
- PBM binding z-score [9]: -0.26
- PBM binding z-score [10]: -0.54

Sequence: GCGACTGGGGCGTCAGCAGGTTACCATAACTTAA
- PBM binding z-score [1]: -0.381
- PBM binding z-score [2]: -0.378
- PBM binding z-score [3]: -0.324
- PBM binding z-score [4]: 0.262
- PBM binding z-score [5]: -1.19
- PBM binding z-score [6]: 0.425
- PBM binding z-score [7]: 0.0029
- PBM binding z-score [8]: -0.411
- PBM binding z-score [9]: -0.842
- PBM binding z-score [10]: -0.965

Source: the supplement of paper PMC6555819
